Among the data in PubChem BioAssay (EPA / NIEHS) are outcome and AC50 values, retold here.

Structures are written as SMILES. Inconclusive results are not listed. The source made the active and inactive calls. How the source made its calls: active means hit-call score of the fitted dose curve at least 0.9, where 1 is the maximum; inconclusive means response in the unintended direction; inactive means score below 0.9.

Assay [1] deals with human Peroxisome Proliferator-activated Receptor delta (PPARd), PPARD (gene 5467) (UniProt Q03181). Briefly: ATG_PPARd_TRANS: Attagene TRANS-FACTORIAL HepG2 Assay for human Peroxisome Proliferator-activated Receptor delta (PPARd) (AID 2283002). The gist of the method:
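Read-out is induced reporter mRNA, quantified by RT-PCR with fluorescent labelling and capillary electrophoresis after 24 h dosing. Cells are HepG2 transiently carrying multiple GAL4-UAS reporter units driven by exogenous NR-GAL4 chimeras; DMSO serves as baseline.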

The target in assay [2] is Retinoic acid receptor alpha (Homo sapiens) (UniProt P10276). Briefly: ATG_RARa_TRANS: Attagene TRANS-FACTORIAL HepG2 Assay for human Retinoic Acid Receptor alpha (RARa) (AID 2283005). Summed up: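 Reporter transcripts, measured by RT-PCR with fluorescent labeling and capillary electrophoresis after 24 h dosing, reflect activity of an exogenous human RARa–GAL4 fusion in transiently transfected HepG2. Fitted for increase relative to DMSO.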

The target in assay [3] is Nuclear receptor subfamily 1 group I member 2 (Homo sapiens) (UniProt O75469). The assay can be described thus: ATG_PXR_TRANS: Attagene TRANS-FACTORIAL HepG2 Assay for human Pregnane X Receptor (PXR) (AID 2283008). Summed up:
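Multiplexed TRANS reporter panel in HepG2; this component tracks PXR-Gal4-driven reporter mRNA after 24 h dosing, measured by RT-PCR with capillary electrophoresis fluorescence, fitted against DMSO.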

Assay [4] deals with human Retinoic Acid Receptor gamma (RARg), RARG (gene 5916) (UniProt P13631). Briefly: ATG_RARg_TRANS: Attagene TRANS-FACTORIAL HepG2 Assay for human Retinoic Acid Receptor gamma (RARg) (AID 2283009). Summed up:
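Gain-of-signal relative to DMSO is reported from fluorescent capillary electrophoresis of RT-PCR reporter products. These came from HepG2 cells expressing transfected RARg-GAL4 chimeras with UAS reporters, harvested 24 h after dosing.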

The target in assay [5] is Retinoic acid receptor RXR-alpha (Homo sapiens) (UniProt P19793). The assay can be described thus: ATG_RXRa_TRANS: Attagene TRANS-FACTORIAL HepG2 Assay for human Retinoid X Receptor alpha (RXRa) (AID 2283012). The gist of the method:
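Chimeric NR-GAL4 trans-activation in HepG2, 24 h treatment; reporter transcripts quantified by fluorescence on capillary electrophoresis, analysed for upward change from DMSO.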

Assay [6] concerns the target human Retinoid X Receptor beta (RXRb), RXRB (gene 6257) (UniProt P28702). The assay can be described thus: ATG_RXRb_TRANS: Attagene TRANS-FACTORIAL HepG2 Assay for human Retinoid X Receptor beta (RXRb) (AID 2283013). The gist of the method: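 After a 24 h incubation with test chemical, transfected HepG2 cells carrying NR-Gal4 fusions and GAL4-UAS reporter transcription units yield RNA whose reporter cDNA is FAM-labelled, HpaI-cut and sized by capillary electrophoresis; increases over DMSO are scored.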

In assay [7] the target is human Thyroid Receptor alpha (THRa1), THRA (gene 7067) (UniProt P10827). Briefly: ATG_THRa1_TRANS: Attagene TRANS-FACTORIAL HepG2 Assay for human Thyroid Receptor alpha (THRa1) (AID 2283014). Summed up:
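HepG2 cells transiently transfected with chimeric NR-Gal4 and GAL4-UAS reporter units, dosed 24 h. Reporter mRNA quantified by RT-PCR, fluorescent labeling, HpaI digestion and capillary electrophoresis; gain-of-signal fit versus DMSO.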

Assay [8] has as its target human Peroxisome Proliferator-activated Receptor alpha (PPARa), PPARA (gene 5465) (UniProt Q07869). Briefly: ATG_PPARa_TRANS: Attagene TRANS-FACTORIAL HepG2 Assay for human Peroxisome Proliferator-activated Receptor alpha (PPARa) (AID 2283001). Summed up:
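Transfected HepG2 cells treated with test chemical for 24 h. RNA isolated, reverse-transcribed with oligo(dT), PCR-amplified, FAM-labelled and HpaI-digested. Fragments sized by capillary electrophoresis; gain-of-signal fit relative to DMSO.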

Assay [9] concerns the target human RAR-related Orphan Receptor gamma (RORg), RORC (gene 6097) (UniProt P51449). Briefly: ATG_RORg_TRANS: Attagene TRANS-FACTORIAL HepG2 Assay for human RAR-related Orphan Receptor gamma (RORg) (AID 2283011). The gist of the method: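 HepG2 cells transiently transfected with GAL4-UAS reporter units and chimeric RORg-Gal4 construct; after 24 h chemical exposure, reporter mRNA measured by RT-PCR with fluorescent capillary electrophoresis, gain of signal fitted against DMSO.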

Assay [10] deals with Peroxisome proliferator-activated receptor gamma (Homo sapiens) (UniProt P37231). Briefly: ATG_PPARg_TRANS: Attagene TRANS-FACTORIAL HepG2 Assay for human Peroxisome Proliferator-activated Receptor-gamma (PPARg) (AID 2283007). The gist of the method: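 Chimeric NR-Gal4 transactivation is measured in transiently transfected HepG2 cells by reporter mRNA induction at 24 h. Detection uses RT-PCR with fluorescent labelling and capillary electrophoresis; DMSO defines baseline.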
Chain of Peroxisome proliferator-activated receptor gamma (Homo sapiens) (P37231 whole entry, looked up, the tested form may be a part): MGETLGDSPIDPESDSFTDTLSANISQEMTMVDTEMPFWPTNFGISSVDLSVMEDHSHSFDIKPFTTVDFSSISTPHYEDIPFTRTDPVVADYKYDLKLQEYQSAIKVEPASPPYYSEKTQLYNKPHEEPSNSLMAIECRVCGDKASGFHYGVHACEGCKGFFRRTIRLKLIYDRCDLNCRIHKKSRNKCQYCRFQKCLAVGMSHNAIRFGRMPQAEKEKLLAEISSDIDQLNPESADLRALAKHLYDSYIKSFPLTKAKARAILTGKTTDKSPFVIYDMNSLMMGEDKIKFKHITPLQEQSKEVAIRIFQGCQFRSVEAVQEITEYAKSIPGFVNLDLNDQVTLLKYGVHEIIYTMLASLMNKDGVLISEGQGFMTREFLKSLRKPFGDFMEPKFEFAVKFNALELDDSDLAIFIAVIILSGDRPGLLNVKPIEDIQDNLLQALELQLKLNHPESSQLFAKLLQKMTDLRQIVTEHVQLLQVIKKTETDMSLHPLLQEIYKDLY

For assay [11], the target named is human RAR-related Orphan Receptor beta (RORb), RORB (gene 6096) (UniProt Q92753). Briefly: ATG_RORb_TRANS: Attagene TRANS-FACTORIAL HepG2 Assay for human RAR-related Orphan Receptor beta (RORb) (AID 2283010). Summed up:
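Multiplexed transcription-factor reporter assay: HepG2 cells transiently carrying NR-Gal4/GAL4-UAS constructs, 24 h treatment, mRNA quantified by RT-PCR plus capillary electrophoresis fluorescence; activity scored as induction over DMSO.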

Chain of human RAR-related Orphan Receptor gamma (RORg), RORC (gene 6097) (P51449 whole entry, looked up, the tested form may be a part): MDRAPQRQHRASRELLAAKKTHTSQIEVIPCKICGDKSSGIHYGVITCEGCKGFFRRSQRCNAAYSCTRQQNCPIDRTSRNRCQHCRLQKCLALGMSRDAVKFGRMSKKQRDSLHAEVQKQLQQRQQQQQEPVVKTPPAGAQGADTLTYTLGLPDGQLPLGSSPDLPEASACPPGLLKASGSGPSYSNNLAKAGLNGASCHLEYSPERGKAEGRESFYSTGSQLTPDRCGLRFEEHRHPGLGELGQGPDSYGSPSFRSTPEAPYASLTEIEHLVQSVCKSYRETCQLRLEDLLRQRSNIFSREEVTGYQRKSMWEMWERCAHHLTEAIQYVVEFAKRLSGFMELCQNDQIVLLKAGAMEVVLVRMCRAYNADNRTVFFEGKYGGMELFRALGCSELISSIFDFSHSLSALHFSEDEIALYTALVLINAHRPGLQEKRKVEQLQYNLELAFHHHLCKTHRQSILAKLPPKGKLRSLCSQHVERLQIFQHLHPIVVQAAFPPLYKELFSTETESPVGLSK
Chain of Nuclear receptor subfamily 1 group I member 2 (Homo sapiens) (O75469 whole entry, looked up, the tested form may be a part): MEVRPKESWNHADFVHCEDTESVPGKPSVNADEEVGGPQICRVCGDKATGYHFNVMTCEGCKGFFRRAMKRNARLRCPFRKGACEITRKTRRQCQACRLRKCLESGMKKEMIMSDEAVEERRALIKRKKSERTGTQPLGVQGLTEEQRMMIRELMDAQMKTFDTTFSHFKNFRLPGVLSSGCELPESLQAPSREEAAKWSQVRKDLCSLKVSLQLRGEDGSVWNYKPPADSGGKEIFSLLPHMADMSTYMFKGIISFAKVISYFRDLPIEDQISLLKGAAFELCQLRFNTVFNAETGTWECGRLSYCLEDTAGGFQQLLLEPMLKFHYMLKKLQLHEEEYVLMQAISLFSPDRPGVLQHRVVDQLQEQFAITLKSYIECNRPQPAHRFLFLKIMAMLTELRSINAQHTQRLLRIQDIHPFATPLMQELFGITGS
Chain of human Thyroid Receptor alpha (THRa1), THRA (gene 7067) (P10827 whole entry, looked up, the tested form may be a part): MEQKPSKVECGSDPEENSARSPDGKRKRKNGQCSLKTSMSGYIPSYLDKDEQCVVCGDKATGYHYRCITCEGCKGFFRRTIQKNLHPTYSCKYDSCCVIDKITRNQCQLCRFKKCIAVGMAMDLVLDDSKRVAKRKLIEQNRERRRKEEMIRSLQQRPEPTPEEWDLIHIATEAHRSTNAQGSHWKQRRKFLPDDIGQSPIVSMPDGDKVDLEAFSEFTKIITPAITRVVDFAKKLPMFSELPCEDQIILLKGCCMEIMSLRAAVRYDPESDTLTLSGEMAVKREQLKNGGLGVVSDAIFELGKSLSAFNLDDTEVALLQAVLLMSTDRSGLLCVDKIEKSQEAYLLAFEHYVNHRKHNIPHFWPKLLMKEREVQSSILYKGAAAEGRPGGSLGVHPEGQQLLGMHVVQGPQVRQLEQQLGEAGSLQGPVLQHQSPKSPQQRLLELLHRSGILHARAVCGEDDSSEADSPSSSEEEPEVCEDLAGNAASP
Chain of human Retinoid X Receptor beta (RXRb), RXRB (gene 6257) (P28702 whole entry, looked up, the tested form may be a part): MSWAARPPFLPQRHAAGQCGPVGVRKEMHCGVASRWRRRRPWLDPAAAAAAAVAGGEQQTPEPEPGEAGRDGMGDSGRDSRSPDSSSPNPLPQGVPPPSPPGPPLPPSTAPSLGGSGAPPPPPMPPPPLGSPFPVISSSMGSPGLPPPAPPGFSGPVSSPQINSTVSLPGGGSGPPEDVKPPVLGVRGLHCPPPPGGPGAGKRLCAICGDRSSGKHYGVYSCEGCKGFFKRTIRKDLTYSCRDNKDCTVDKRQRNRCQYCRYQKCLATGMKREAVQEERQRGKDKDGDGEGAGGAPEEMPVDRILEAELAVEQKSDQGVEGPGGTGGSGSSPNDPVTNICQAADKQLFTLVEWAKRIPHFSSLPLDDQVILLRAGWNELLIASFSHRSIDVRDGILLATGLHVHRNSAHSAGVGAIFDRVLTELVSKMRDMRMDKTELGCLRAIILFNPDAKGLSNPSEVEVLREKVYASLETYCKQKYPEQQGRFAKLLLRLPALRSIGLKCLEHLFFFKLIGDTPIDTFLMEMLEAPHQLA
Chain of human Peroxisome Proliferator-activated Receptor delta (PPARd), PPARD (gene 5467) (Q03181 whole entry, looked up, the tested form may be a part): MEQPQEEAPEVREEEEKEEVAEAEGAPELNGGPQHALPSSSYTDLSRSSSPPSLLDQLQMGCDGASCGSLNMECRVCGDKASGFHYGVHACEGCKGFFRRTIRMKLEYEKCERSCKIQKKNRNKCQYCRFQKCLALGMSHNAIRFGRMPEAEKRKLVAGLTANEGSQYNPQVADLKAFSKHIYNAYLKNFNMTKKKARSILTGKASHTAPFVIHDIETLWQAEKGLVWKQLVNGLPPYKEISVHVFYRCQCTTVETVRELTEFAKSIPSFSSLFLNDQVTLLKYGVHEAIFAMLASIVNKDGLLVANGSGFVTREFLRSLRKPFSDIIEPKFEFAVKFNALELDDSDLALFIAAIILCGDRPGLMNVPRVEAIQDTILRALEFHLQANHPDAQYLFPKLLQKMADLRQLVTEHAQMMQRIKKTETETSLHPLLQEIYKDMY
Chain of Retinoic acid receptor RXR-alpha (Homo sapiens) (P19793 whole entry, looked up, the tested form may be a part): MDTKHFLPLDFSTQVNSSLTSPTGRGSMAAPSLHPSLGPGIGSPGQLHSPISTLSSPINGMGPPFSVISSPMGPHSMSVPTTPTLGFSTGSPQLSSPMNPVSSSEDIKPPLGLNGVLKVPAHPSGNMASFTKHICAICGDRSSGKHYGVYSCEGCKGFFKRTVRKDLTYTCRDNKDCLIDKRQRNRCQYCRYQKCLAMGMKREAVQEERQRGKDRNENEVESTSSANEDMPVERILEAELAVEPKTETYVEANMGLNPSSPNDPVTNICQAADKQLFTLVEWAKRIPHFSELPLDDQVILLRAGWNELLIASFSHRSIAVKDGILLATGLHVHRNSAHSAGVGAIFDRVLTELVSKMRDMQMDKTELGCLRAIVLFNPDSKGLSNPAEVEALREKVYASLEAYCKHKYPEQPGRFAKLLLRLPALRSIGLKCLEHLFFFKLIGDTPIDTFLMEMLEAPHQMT
Chain of human RAR-related Orphan Receptor beta (RORb), RORB (gene 6096) (Q92753 whole entry, looked up, the tested form may be a part): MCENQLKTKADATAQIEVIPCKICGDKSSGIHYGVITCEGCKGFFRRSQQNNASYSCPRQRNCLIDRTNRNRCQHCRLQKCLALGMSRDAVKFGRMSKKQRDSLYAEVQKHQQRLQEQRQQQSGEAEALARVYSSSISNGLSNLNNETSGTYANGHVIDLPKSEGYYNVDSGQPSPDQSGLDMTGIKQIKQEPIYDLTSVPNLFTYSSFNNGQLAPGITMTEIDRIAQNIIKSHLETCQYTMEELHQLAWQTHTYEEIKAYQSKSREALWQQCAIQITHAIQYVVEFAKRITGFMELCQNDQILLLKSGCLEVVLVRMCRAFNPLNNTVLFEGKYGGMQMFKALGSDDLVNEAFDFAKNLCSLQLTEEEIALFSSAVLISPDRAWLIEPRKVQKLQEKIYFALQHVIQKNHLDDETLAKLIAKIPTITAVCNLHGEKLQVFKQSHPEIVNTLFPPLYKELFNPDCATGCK
Chain of human Retinoic Acid Receptor gamma (RARg), RARG (gene 5916) (P13631 whole entry, looked up, the tested form may be a part): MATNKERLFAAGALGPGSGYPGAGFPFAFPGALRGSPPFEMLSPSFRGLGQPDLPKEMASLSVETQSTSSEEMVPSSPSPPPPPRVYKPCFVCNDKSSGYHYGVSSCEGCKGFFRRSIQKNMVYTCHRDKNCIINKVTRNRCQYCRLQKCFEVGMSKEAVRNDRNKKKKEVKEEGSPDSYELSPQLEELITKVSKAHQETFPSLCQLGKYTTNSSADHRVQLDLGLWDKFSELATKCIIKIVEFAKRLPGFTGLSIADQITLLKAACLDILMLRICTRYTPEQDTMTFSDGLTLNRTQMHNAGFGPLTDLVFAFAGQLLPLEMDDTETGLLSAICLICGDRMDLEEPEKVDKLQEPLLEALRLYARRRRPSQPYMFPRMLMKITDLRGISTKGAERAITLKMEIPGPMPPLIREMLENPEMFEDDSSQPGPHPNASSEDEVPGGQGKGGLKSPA
Chain of human Peroxisome Proliferator-activated Receptor alpha (PPARa), PPARA (gene 5465) (Q07869 whole entry, looked up, the tested form may be a part): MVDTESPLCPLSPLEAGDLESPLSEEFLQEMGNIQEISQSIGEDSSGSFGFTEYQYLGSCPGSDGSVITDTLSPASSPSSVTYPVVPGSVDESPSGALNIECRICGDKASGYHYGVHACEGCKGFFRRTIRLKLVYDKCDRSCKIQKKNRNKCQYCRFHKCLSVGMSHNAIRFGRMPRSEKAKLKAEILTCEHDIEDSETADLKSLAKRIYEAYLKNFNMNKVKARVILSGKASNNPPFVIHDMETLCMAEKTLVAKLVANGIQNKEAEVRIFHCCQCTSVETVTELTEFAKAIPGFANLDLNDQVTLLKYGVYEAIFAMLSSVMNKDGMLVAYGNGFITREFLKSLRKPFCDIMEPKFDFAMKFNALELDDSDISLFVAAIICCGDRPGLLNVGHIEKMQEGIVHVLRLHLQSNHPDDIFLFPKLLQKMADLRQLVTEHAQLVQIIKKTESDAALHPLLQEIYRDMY

Regarding `CC(=O)CC(C)(C)C1CCCCC1`, the molecule was classed as inactive in [1], in assay [2], in assay [3], in assay [4], in [5] and in [6]. Further, the molecule was classed as inactive in assay [7].

Consider `CC(O)COCC(C)O` (stereo not drawn), for which the outcome in [8], in [3], in assay [9] and in assay [5] was inactive.

In the case of `CCCCCCOC(C)=O`, the molecule was called inactive in [1] and in assay [10].

Take `CC(=O)c1cccnc1`: the outcome in assay [8] and in assay [7] was inactive.

In the case of `COc1ccc(N)c(C)c1`, the molecule was classed as inactive in assay [1], in [3], in assay [5] and in assay [6]. The AC50 (in general, the concentration giving half of the maximal activity seen) in assay [7] is 73.2 µM (active).

In the case of `[Na+]`, the molecule was called inactive in assay [1], in assay [6] and in assay [7].

As to `C[N+](C)(C)CCO`, the molecule was classed as inactive in [1], in [10], in [3], in assay [9] and in [5].

With `CC(CO)(CO)[N+](=O)[O-]`, the result in assay [1], in assay [3], in assay [5] and in [6] was inactive.

Regarding `CC(=O)N(C)C`, the call in [1] and in assay [3] was inactive.

In the case of `Brc1cc(Br)cc(Br)c1`, the molecule was called inactive in [1], in assay [10], in assay [3], in assay [9], in assay [5] and in [7]. For the same molecule, the AC50 in assay [6] is 59.7 µM (active).

On to `O=c1cc(-c2ccc(O)cc2)oc2cc(O)cc(O)c12`, for which the molecule was classed as inactive in assay [1], in [4], in [5], in [6] and in [7]. Further, the AC50 in assay [10] is 18.2 µM (active).

With `CC(C)(O)C(=O)c1ccc(OCCO)cc1`, the molecule was classed as inactive in [1], in assay [3], in assay [9] and in assay [5].

Take `C=C/C(C)=C/C/C=C(\C)CCC=C(C)C`: the molecule was classed as inactive in assay [1] and in [6]. Also, the AC50 in [3] was 6.85 µM (active).

As to `O=C1OCc2ccccc21`, the outcome in [1], in [9] and in assay [5] was inactive.

As for `CC(C)COC(=O)c1ccccc1O`, the molecule was called inactive in [1], in assay [10], in [3], in assay [9], in assay [5] and in [6]. The molecule was called inactive in assay [7].

Take `O=[N+]([O-])c1cc(N(CCO)CCO)ccc1NCCO`: the molecule was classed as inactive in assay [1], in assay [5], in [6] and in [7].

As to `CCCCCC(=O)O[C@]1(C(C)=O)CC[C@H]2[C@@H]3CCC4=CC(=O)CC[C@]4(C)[C@H]3CC[C@@]21C`, the molecule was called inactive in assay [1] and in [5]. Moreover, the figures for the AC50 in [10] and in assay [3] were 3.22 µM (active) and 0.313 µM (active), respectively.

Regarding `O=C1Cc2ccccc2C1`, the call in assay [1], in assay [10], in assay [9], in assay [5] and in [6] was inactive. Moreover, the AC50 in assay [3] was 27.9 µM (active).

As to `CCCCCCCCCCOC(=O)c1ccccc1C(=O)OCCCCCCCC`, the molecule was called inactive in assay [1], in assay [10], in [3] and in assay [7].

On to `FC(F)(F)c1ccc(Cl)c(Cl)c1`, for which the outcome in assay [1], in assay [11] and in assay [5] was inactive.

Consider `CCCCCCCOC(C)=O`, for which the result in assay [1], in assay [10], in assay [3], in assay [5], in assay [6] and in [7] was inactive.

Regarding `CCC(C)(C)c1cc(O)c(C(C)(C)CC)cc1O`, the result in assay [1], in assay [10], in assay [5] and in assay [7] was inactive. The results for the AC50 in assay [3] and in assay [6] were 7.37 µM (active) and 59.9 µM (active), respectively.

Take `O=C(O)c1ccc(C(=O)O)c(C(=O)O)c1`: the result in assay [1], in [5], in [6] and in assay [7] was inactive.

As for `CC(=O)C1=C(C)[C@@H]2C[C@@]3(C1)[C@H](C)CC[C@H]3C2(C)C`, the result in [1], in [5] and in assay [7] was inactive. The AC50 in assay [10] is 100 µM (active); in assay [3] it was 2.1 µM (active); in assay [6], 21.4 µM (active).

Regarding `CCOC(=O)CC(C)C`, the molecule was called inactive in assay [1], in assay [10], in assay [3], in assay [9], in assay [5] and in assay [7].

Turning to `C1CCCNCC1`, the molecule was classed as inactive in [1], in assay [10], in assay [9] and in [7].

As to `CCC(C)(C)C1CCC(OC)CC1` (stereo not drawn), the molecule was classed as inactive in [1], in assay [10], in assay [6] and in assay [7]. Moreover, the AC50 in assay [3] is 8.16 µM (active).

As to `CC(C)(C)c1cc(CCC(=O)OCCSCCOC(=O)CCc2cc(C(C)(C)C)c(O)c(C(C)(C)C)c2)cc(C(C)(C)C)c1O`, the call in [1], in assay [3], in assay [11], in assay [9], in [5] and in assay [7] was inactive. The AC50 in assay [6] was 33.9 µM (active).

On to `CC12CCC(C1)C(C)(C)C2O` (stereo not drawn), for which the outcome in assay [1], in assay [3], in assay [9], in [5] and in [6] was inactive.

`COc1ccc2[nH]cc(CCNC(C)=O)c2c1`: the molecule was called inactive in [1], in [10], in [3], in [6] and in assay [7].

As for `CCCCCCCCOC(C)=O`, the molecule was called inactive in assay [1], in assay [10], in [5], in assay [6] and in assay [7].

As for `CC(=O)OC/C=C(C)/C=C/C=C(C)/C=C/C1=C(C)CCCC1(C)C`, the call in assay [1] and in assay [5] was inactive. Further, the results for the concentration at half-maximal activity (AC50) in assay [10] and in assay [3] were 27.3 µM (active) and 0.418 µM (active), respectively.
